# Data reported in PubChem BioAssay.
# Where “and” joins values, the source holds several entries; their conditions need not be identical. Equal entries are not always repeated. Results filed as inconclusive are left out. Calls of active or inactive are those of the source. Unless noted, the limit is not given here; nearly all actives have AC50 up to about 26 µM.
# Tests used:
# [1] = growth inhibition of DIPG glioma cells, dose response, cell-based, SU-DIPG-XVII, MIPE5.0, CellTiter-Glo, qHTS (AID 1347060); conditions: SU-DIPG-XVII viability, CellTiter-Glo ATP luminescence;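 as to AC50: cells exposed to compound for 48 hours before viability readout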
# [2] = growth inhibition of DIPG glioma cells, dose response, cell-based, SU-DIPG-XIII, MIPE5.0, CellTiter-Glo, qHTS (AID 1347064; cut-off not given, nearly all actives have AC50 up to about 23 µM;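 as to AC50: cells exposed to compound for 48 hours before the viability read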); conditions: SU-DIPG-XIII viability, CellTiter-Glo ATP luminescence
# [3] = viability loss in pontine glioma line – cell-based, SU-DIPG-XXV, MIPE5.0, CellTiter-Glo, qHTS, dose response (AID 1347065); conditions: CellTiter-Glo ATP luminescence;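 also: cells exposed to compound for 48 hours before ATP readout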
# [4] = JHH-DIPG-1 glioma cell viability, MIPE5.0 library, CellTiter-Glo luminescence, qHTS (AID 1347067); conditions: JHH-DIPG-1 glioma viability, CellTiter-Glo ATP luminescence;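 also: cells exposed to compound for 48 hours before readout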
# [5] = SU-DIPG-XXV glioma cell viability, MIPE5.0 library, qHTS (AID 1347068; cut-off not given, nearly all actives have IC50 up to about 30 µM;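 as to IC50: cells exposed to compound for 48 hours before viability readout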)
# [6] = sensitizers of A549 cells to miR-34 induction, primary screen, imaging, A549 dox-inducible miR-34, nuclei and caspase counts (AID 1347080;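 active = compounds whose cell count with miR-34 switched on is under 0.7 times the count with it off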); conditions: A549 miR-34 inducible, Hoechst nuclei count, 48 h
# [7] = survival rescue of mitochondrial mutant cells in low glucose, primary screen, MELAS cybrids, Rieske KO mouse fibroblasts, CellTiter-Glo (AID 1508586;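 active = mean z-score across replicates of 1.96 or higher in either the MELAS or the Rieske mutant cell line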;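 also: z relative to plate mean and SD of compound and empty wells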)
# [8] = stronger effect = lower value, cell number ratio, induced over uninduced
# [9] = measured here: relative caspase fold change +Dox/-Dox
# [10] = measured here: total cells with miR-34 induction, stronger effect = lower value
# [11] = measured here: total cells without miR-34 induction
# [12] = MELAS cybrid survival, CellTiter-Glo 48 h, stronger effect = higher value
# [13] = Rieske KO mouse fibroblast survival, CellTiter-Glo 72 h
smiles,measurement,setting,value
COC(C)(C)CCn1nc(Nc2c(C)cccc2C)c2cnc(Nc3ccc(OCCN4CCCC4)c(F)c3)nc21,AC50,[1],16.6 µM (active)
same,AC50,[2],18.6 µM (active)
same,AC50,[3],14.8 µM (active)
same,AC50,[4],16.6 µM (active)
same,IC50,[5],16.6 µM (active)
CCCc1c(OCCCOc2ccc(OCC(=O)O)cc2)ccc(C(C)=O)c1O,outcome,[1],inactive
same,outcome,[2],inactive
same,outcome,[3],inactive
same,outcome,[4],inactive
same,outcome,[5],inactive
same,fold change,[6]; [8],0.974 (inactive)
same,fold change,[6]; [9],1.33
same,cell count,[6]; [10],9670
same,cell count,[6]; [11],9930
CC(C)C(=O)OCC(=O)[C@@]12O[C@H](C3CCCCC3)O[C@@H]1C[C@H]1[C@@H]3CCC4=CC(=O)C=C[C@]4(C)[C@H]3[C@@H](O)C[C@@]12C,AC50,[1],13.2 µM (active)
same,AC50,[2],13.2 µM (active)
same,AC50,[3],8.33 µM (active)
same,AC50,[4],2.95 µM (active)
same,IC50,[5],14.8 µM (active)
same,z-score,[7]; [12],-0.376 (inactive)
same,z-score,[7]; [13],1.73
CCCCNc1ncc2c(-c3ccc(CN4CCN(C)CC4)cc3)cn(C3CCC(O)CC3)c2n1 (configuration not stated),AC50,[1],1.48 µM (active) and 1.32 µM (active)
same,AC50,[2],2.35 µM (active) and 1.86 µM (active)
same,AC50,[3],742 nM (active) and 934 nM (active)
same,AC50,[4],3.32 µM (active) and 2.95 µM (active)
same,IC50,[5],3.32 µM (active)
CN1CCC(c2c(O)cc(O)c3c(=O)cc(-c4ccccc4Cl)oc23)C1CO (configuration not stated),AC50,[1],0.934 µM (active)
same,AC50,[2],1.18 µM (active)
same,AC50,[3],1.18 µM (active)
same,AC50,[4],1.18 µM (active)
same,IC50,[5],1.86 µM (active)
same,fold change,[6]; [8],0.969 (inactive)
same,fold change,[6]; [9],0.481
same,cell count,[6]; [10],1620
same,cell count,[6]; [11],1670
same,z-score,[7]; [12],0.124 (inactive)
same,z-score,[7]; [13],-6.97
